HT1080 IDH1KD tx – qHTS for induction of synthetic lethality in tumor cells producing 2HG: qHTS for the HT-1080-IDH1KD cell line; HT-1080 IDH1 knockdown viability, ATP luminescence, 48 h; Potency, µM (series often up to 46.1 µM), for inactives: at the highest dose activity, negative = toxicity, hits mostly cytotoxic; 360,000 tested, 2% active;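 further: 0% = DMSO wells and -100% = cell-free medium wells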
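Viability of IDH1-knockdown HT-1080 fibrosarcoma cells was assessed by CellTiter-Glo after 48 h at 37 °C with titrated compound; concentration-effect curves were classified by fit quality and response size.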
HT1080-NT tox – qHTS for induction of synthetic lethality in tumor cells producing 2HG: qHTS for the HT-1080-NT fibrosarcoma cell line | HT-1080-NT fibrosarcoma viability, CellTiter-Glo ATP luminescence, 48 h | Potency, µM (series often up to 46.1 µM), for inactives: top-dose activity, negative = less viability, usual class: cytotoxic | 360,000 tested, 1.6% active | AID 686970, 2013;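 further: NT is the 2HG producing partner of a matched IDH1 knockdown line; 0% = DMSO-treated cells and -100% = media-only wells without cells; nearly all actives have a fitted effect of over 55% in size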
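Compounds were tested in concentration-response format on HT-1080-NT cells for 48 hours at 37 degrees C. Cell viability came from CellTiter-Glo luminescence; curves were classified by r2, response magnitude and activity.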
ATXN viability – Viability Counterscreen for Primary qHTS for Inhibitors of ATXN expression; S2 cells (HEK-293 line with an ATXN2-luciferase reporter) viability, CellTiter-Fluor protease fluorescence, 24 h; Potency, µM (top dose mostly 56.7 µM), usual class: cytotoxic; 400,000 tested, 0.49% active; further: nearly all actives have a fitted effect of over 40% in size
TGFb inhibitor – qHTS for Inhibitors of TGF-b; AID 588855, 2011; 410,000 tested, 1.2% active; Potency, µM (series often up to 46.1 µM), for inactives: at the highest dose activity, negative = inhibition, actives largely listed as inhibitors; HepG2 CAGA-GFP TGF-b/SMAD3 reporter, GFP fluorescence, 18 h; TGF-beta stimulated, 500 pg/mL final; further: on the % scale 0 is the no-effect control and ±100 the full control effect; nearly all actives have a fitted effect of over 65% in size
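Cell-based qHTS in HEPG2 carrying a CAGA-GFP Smad reporter; compounds added before 500 pg/mL final TGF-beta, 18 h incubation at 37 degrees C, GFP fluorescence quantified per cell by imaging cytometry.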
HepG2 tox – qHTS for Inhibitors of TGF-b: Cytotox Counterscreen | Potency, µM (titrated, usually from 46.1 µM), inactives show at the top dose activity change, negative = cytotoxicity, actives largely listed as cytotoxic | HepG2 CAGA-GFP viability, ATP luminescence, 18 h | 410,000 tested, 0.76% active
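CellTiter-Glo luminescence gave cytotoxicity after 18 hours at 37 degrees C. The cells were HepG2 CAGA-GFP in 1% FBS DMEM, stimulated with 500 pg/mL TGF-beta after compound addition. %Activity was normalised to no-cell wells (complete cell-killing) and DMSO (no toxicity), and curves were fitted and classified.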
ATXN2 expr inh – Primary qHTS for Inhibitors of ATXN expression; 360,000 tested, 0.72% active; HEK-293 ATXN2-luciferase reporter, luminescence, 24 h; Potency, µM (top dose mostly 57 µM), for inactives: top-dose activity change, negative = inhibition, usual class: inhibitors; AID 1745845, 2022; further: on the % scale 0 is the no-effect control and ±100 the full control effect; nearly all actives have a fitted effect of over 55% in size
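ATXN2-luciferase reporter cells (luciferase flanked by upstream and downstream ATXN2 gene portions) were treated 24 h at 37 °C with compounds at up to 57 uM. SteadyGlo luminescence gave expression; GF-AFC fluorescence gave viability.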
An asterisk follows results filed as active; i = inactive; ? = inconclusive; nt = no result given. Sampled rows, rich in hits. Any-hit rate of the full collection: about 3.8%. The call rests on the fitted dose curve; in most records, active means well fitted curve in the direction sought with a large enough effect; inconclusive means small, poorly fitted or top-dose-only effect, or another doubt; inactive means no such curve, though single readings can be large; an effect the other way counts as inactive or inconclusive. Potency means the concentration at half of the fitted maximal effect.

SMILES	HT1080 IDH1KD tx	HT1080-NT tox	ATXN viability	TGFb inhibitor	HepG2 tox	ATXN2 expr inh
CCCN1C(=O)c2ccccc2NC1c1ccc(OC)c(COc2cccc(OC)c2)c1 (stereo not given)	nt	nt	nt	5%	-18%	nt
COc1cc2c(cc1OC)C(C)N(Cc1ccc3c(c1)OCO3)CC2 (stereo not given)	-24%	-19%	i	-7%	-24%	-13%
O=C(NNC(=O)c1ccccc1OCc1ccc(F)cc1)c1ccccc1O	?	-13%	?	?	-18%	16µM*
O=C(CCCl)Nc1cccc2cccnc12	nt	nt	nt	7.1µM*	-90%	nt
COc1cc2c(NC3CCN(C(C)C)CC3)nc(N3CCCN(C)CC3)nc2cc1OCCCN(C)C	nt	nt	nt	10µM*	-8%	nt
CN(C)CCNC(=O)C(c1ccccc1)c1ccccc1	0%	8%	i	-11%	-2%	nt
CC(C)NC(=S)N=Nc1c(O)[nH]c2ccc(C(C)C)cc12	1%	-7%	3.5µM*	?	-14%	nt
CN1/C(=C\C(=O)c2cccnc2)C(C)(C)c2ccccc21	21%	22%	nt	-16%	-9%	nt
CCOC(=O)c1cnc2c(ccc3ccccc32)c1Nc1ccccc1OCC	nt	nt	i	-18%	-21%	12%
CC1CCN(S(=O)(=O)c2ccc3c(c2)C(=NO)c2cc(S(=O)(=O)N4CCC(C)CC4)ccc2-3)CC1	2.6µM*	1.5µM*	3.2µM*	8.9µM*	1.3µM*	3.5µM*
COc1cc2c3c(c1)C(C)CC(C)(C)N3C(=O)C2=O (stereo not given)	-3%	-5%	i	62%	7%	-20%
CC1CCN(S(=O)(=O)c2nnc(NC(=O)c3cccc(Br)c3)s2)CC1	nt	nt	nt	4.5µM*	-37%	nt
CN(c1ccccc1)C1CCCCC1NS(=O)(=O)c1ccc(Cl)cc1 (stereo not given)	?	-21%	?	11µM*	-83%	nt
Cn1cnc2c(=O)oc3ccc(S(=O)(=O)Nc4ccc(F)cc4)cc3c21	nt	nt	i	-11%	-21%	-14%
Cc1cc(C)cc(N(CC(=O)NC2CCCCC2)C(=O)CCCC(=O)Nc2ccccn2)c1	-10%	-4%	i	-16%	11µM*	-10%
COc1ccc(C2=NN(C(=O)/C=C/c3ccccc3)C(c3ccccc3)C2)c(OC(C)=O)c1 (stereo not given)	?	-9%	i	-3%	0%	-20%
Cc1ccc(NC(=O)c2ccc(F)c(S(=O)(=O)N3CCc4ccccc4C3)c2)cc1F	nt	nt	nt	?	-9%	nt
CCCCCCN1C[C@@H](n2cc(C3CC3)nn2)[C@H](O)C[C@@H]1c1ccc(Cl)cc1	-1%	2%	?	?	-107%	?
COCCN1CC(=O)N(c2cccc(C)c2C)C(c2ccc(Cl)cc2)C1=O (stereo not given)	19%	12%	i	1%	0%	-1%
C=CCNC1=C(Cl)C(=O)c2ccccc2C1=O	-26%	-15%	i	?	13µM*	-36%
CC1CC=CC2C1C(=O)N(Cc1ccccc1)C2c1ccc(-c2ccoc2)cc1F (stereo not given)	nt	nt	nt	?	-14%	nt
COc1ccccc1NC(=S)N1CCNC(=O)C1CC(=O)Nc1cccc(C)c1 (stereo not given)	-3%	-11%	i	2%	-2%	2%
CC(C)CNc1ncnc2c1ncn2[C@H]1CN(Cc2ccc(-c3ccccc3)cc2)C[C@@H](CO)O1	?	18µM*	?	?	-26%	?
COc1cc(Cl)c(C)cc1NC(c1ccccc1)c1nnc(-c2ccccc2Cl)o1 (stereo not given)	nt	nt	nt	18µM*	-35%	nt

From PubChem BioAssay
